For 11 molecules, Percent Effect results are on record in ChEMBL document CHEMBL3988442, “University of Dundee, Small-Polar-MMV Screening Library” (2021).

The structures appear in SMILES notation. For some of these results: Results with a measured potency or affinity are listed apart.

What all share (set-up): scale not given: direction of the effect not stated beside the values
Assay [1] addresses Protein translocase subunit SecA (Escherichia coli (strain K12)) (UniProt P10408). The assay is described as follows: Assay to Identify E. coli SecA ATPase Inhibitors. Format: functional. The following applies: 30 µM.
Assay [2] concerns the target T1, Ubiquitin-activating enzyme e1, putative (Leishmania donovani (strain BPK282A1)) (UniProt E9BSI1).
T1 sequence (whole entry): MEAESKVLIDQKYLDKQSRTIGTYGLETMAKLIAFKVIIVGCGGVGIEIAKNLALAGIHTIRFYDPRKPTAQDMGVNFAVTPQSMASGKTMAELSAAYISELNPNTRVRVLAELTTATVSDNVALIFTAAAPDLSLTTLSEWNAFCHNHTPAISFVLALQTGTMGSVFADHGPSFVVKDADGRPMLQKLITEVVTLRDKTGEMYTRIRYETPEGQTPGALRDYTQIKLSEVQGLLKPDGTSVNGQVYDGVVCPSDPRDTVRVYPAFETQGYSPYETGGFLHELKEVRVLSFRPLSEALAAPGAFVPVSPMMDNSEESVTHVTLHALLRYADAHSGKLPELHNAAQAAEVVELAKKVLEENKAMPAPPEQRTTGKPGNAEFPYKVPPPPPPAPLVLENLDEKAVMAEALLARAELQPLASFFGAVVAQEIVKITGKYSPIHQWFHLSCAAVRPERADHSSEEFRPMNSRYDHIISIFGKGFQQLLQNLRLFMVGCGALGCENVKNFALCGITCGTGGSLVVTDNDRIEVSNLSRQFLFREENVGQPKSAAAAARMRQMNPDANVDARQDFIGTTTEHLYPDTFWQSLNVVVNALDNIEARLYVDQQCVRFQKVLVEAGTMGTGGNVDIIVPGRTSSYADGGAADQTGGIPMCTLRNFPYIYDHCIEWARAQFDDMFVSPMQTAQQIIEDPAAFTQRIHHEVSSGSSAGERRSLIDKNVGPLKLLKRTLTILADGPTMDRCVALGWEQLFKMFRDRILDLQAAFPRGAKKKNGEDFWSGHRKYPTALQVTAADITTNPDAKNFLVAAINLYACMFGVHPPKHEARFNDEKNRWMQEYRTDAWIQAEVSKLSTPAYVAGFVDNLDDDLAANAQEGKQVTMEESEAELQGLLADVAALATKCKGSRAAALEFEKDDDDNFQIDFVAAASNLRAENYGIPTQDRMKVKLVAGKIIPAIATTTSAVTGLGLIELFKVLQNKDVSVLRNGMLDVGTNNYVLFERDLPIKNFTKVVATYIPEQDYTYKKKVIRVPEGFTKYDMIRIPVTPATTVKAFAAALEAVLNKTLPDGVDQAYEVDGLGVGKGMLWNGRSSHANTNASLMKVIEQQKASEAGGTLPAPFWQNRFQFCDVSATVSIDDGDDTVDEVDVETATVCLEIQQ
The assay is described as follows: Leishmania donovani Ubiquitin Activating Enzyme (LdE1). The following applies: 30 µM. The class given is functional.

Assay [3] deals with AMP-activated protein kinase, AMPK (Homo sapiens) (UniProt P54646+O43741+P54619+Q9UGJ0+Q9Y478+Q13131+Q9UGI9). In words: AMP-dependent Kinase enzyme assay. An in vitro enzyme assay that detects ADP turnover that is directly proportional to AMPK activity. This uses naive AMPK that is activated during the assay with MK-8722. Format: functional. The following applies: 30 µM.
The target of assay [4] is Sialic acid-binding Ig-like lectin 9 (Homo sapiens) (UniProt Q9Y336). In words: Hs-Siglec9 ALPHAscreen SOP 20170721. The following applies: 10 µM.
Sialic acid-binding Ig-like lectin 9 (Homo sapiens), sequence (Q9Y336 whole entry): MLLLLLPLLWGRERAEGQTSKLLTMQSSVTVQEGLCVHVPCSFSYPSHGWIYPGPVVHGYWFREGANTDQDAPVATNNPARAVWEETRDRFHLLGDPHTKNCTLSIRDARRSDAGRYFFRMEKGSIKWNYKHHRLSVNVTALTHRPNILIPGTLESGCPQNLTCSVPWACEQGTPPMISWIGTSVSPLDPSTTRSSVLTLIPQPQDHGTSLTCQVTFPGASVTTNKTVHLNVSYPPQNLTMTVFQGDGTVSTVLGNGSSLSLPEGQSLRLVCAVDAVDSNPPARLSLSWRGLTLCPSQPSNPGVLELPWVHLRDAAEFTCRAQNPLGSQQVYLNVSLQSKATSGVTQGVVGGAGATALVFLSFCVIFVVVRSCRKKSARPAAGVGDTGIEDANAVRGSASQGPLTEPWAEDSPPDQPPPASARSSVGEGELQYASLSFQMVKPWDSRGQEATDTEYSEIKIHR
For the next assay, the system named is Trypanosoma cruzi. The assay is described as follows: Trypanosoma cruzi phosphomannomutase and mannose-1-phosphate guanylyltransferase assay. Format: functional. The following applies: 10 µM.
In assay [5] the target is T2, Arginase-2, mitochondrial (Homo sapiens) (UniProt P78540).
T2 sequence (whole entry): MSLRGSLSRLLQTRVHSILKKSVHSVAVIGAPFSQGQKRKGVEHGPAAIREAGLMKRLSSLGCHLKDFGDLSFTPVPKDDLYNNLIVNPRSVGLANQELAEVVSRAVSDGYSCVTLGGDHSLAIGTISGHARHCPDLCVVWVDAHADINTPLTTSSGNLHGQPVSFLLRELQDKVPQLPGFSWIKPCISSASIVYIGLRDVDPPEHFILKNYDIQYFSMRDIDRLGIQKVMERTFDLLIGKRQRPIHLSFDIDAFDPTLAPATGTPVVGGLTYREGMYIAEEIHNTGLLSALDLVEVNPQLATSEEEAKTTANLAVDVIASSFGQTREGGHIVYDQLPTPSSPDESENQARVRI
The assay is described as follows: in vitro enzyme assay to detect the production of urea directly proportional to the activity of Arginase II. Also: in the data most compounds retested in dose-response had high values. The following applies: 33.3 µM. Format: functional.

Assay [6] concerns the target T3, Proteasome subunit beta (Trypanosoma cruzi) (UniProt O96673).
T3 sequence (whole entry): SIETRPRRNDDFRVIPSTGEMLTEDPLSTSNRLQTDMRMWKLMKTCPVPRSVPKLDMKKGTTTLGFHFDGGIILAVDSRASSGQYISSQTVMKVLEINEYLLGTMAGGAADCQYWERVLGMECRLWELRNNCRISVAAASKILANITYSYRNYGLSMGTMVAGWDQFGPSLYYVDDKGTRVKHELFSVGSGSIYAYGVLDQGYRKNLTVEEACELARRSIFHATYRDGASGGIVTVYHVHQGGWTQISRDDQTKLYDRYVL
In words: Trypanosoma cruzi proteasome chymotrypsin-like activity (TcProtChymo) assay. Also: in the data most compounds retested in dose-response had high values. The class given is functional. The following applies: 9.37 µM.

The species entered for the next assay is Homo sapiens. The assay is described as follows: To identify inhibition of the IFN signalling (Jak-Stat) pathway via expression of an eGFP reporter gene under the control of an IFN-stimulated response element (ISRE) containing MxA promoter. Format: functional. The following applies: 30 µM.
The target in assay [7] is T4, Tyrosyl-tRNA synthetase, putative (Trypanosoma cruzi (strain CL Brener)) (UniProt Q4DSP6).
T4 sequence (whole entry): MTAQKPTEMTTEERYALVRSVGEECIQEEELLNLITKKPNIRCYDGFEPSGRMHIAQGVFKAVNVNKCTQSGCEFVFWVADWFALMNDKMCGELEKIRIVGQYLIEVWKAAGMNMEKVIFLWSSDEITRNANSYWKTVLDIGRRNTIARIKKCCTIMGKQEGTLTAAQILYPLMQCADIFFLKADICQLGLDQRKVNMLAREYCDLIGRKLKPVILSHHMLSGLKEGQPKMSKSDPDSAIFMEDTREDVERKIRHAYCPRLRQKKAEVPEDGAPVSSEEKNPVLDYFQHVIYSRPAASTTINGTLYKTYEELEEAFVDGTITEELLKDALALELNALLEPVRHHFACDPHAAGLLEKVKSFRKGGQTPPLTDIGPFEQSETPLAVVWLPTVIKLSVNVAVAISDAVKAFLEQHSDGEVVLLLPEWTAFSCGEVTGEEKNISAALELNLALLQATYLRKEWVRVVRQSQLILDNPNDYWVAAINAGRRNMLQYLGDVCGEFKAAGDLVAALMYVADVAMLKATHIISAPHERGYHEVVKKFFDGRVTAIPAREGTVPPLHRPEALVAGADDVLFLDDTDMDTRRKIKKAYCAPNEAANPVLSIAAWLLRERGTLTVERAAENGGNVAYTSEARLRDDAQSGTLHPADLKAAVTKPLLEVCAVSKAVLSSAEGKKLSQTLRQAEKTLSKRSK
The assay is described as follows: Trypanosoma cruzi tyrosyl tRNA synthetase (TcYRS) _High Tyrosine SOP. Also: in the data most compounds retested in dose-response had high values. The class given is functional. The following applies: 30 µM.

In assay [8] the target is T4, Tyrosyl-tRNA synthetase, putative (Trypanosoma cruzi (strain CL Brener)). In words: Trypanosoma cruzi tyrosyl tRNA synthetase (TcYRS) SOP. Format: functional. The following applies: 30 µM.
The target of assay [9] is Chromo domain-containing protein 1 (Saccharomyces cerevisiae (strain ATCC 204508 / S288c) (Baker's yeast)) (UniProt P32657). The assay is described as follows: ScCHD-1 Enzyme Inhibition Assay. Also: in the data most compounds retested in dose-response had high values. The class given is functional. The following applies: 30 µM.
Chromo domain-containing protein 1 (Saccharomyces cerevisiae (strain ATCC 204508 / S288c) (Baker's yeast)), sequence (P32657 whole entry, the tested form may be a part): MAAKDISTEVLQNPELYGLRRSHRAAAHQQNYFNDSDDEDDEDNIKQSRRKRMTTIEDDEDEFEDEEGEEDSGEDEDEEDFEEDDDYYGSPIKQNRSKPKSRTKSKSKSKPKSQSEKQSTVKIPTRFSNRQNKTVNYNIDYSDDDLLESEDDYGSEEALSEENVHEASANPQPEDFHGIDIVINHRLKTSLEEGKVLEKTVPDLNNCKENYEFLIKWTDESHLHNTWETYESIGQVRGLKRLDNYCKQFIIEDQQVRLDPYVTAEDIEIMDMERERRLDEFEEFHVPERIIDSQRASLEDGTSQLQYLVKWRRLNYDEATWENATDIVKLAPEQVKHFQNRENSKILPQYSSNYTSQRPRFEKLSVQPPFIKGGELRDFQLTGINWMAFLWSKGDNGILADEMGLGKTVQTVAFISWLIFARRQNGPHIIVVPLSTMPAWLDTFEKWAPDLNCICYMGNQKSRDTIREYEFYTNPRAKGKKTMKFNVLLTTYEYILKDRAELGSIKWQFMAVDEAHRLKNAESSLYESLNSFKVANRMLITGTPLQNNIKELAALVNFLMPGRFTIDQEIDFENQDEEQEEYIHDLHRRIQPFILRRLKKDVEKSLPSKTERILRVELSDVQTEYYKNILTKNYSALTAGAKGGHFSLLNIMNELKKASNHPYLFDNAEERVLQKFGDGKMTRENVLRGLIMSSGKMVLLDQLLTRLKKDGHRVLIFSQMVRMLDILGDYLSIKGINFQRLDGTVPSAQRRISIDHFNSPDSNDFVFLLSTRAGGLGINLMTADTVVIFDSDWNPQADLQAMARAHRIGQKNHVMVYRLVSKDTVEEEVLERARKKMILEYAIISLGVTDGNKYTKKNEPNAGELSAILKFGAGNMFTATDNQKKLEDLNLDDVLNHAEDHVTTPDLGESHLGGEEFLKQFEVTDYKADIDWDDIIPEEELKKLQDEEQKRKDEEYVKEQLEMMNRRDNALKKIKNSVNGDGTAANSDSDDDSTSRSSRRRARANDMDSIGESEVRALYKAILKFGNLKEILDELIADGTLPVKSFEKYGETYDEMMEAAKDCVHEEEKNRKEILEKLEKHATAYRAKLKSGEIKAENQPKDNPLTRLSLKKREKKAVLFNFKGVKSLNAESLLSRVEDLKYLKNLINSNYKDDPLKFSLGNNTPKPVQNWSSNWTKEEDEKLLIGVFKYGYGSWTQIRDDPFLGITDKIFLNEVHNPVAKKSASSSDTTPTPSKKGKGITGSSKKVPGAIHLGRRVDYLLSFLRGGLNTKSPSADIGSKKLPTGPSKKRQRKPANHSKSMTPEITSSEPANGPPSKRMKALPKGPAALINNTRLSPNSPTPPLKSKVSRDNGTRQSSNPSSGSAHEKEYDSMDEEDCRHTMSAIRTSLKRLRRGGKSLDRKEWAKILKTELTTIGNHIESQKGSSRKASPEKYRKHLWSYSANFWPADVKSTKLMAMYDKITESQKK

Protein translocase subunit SecA (Escherichia coli (strain K12)), sequence (P10408 whole entry): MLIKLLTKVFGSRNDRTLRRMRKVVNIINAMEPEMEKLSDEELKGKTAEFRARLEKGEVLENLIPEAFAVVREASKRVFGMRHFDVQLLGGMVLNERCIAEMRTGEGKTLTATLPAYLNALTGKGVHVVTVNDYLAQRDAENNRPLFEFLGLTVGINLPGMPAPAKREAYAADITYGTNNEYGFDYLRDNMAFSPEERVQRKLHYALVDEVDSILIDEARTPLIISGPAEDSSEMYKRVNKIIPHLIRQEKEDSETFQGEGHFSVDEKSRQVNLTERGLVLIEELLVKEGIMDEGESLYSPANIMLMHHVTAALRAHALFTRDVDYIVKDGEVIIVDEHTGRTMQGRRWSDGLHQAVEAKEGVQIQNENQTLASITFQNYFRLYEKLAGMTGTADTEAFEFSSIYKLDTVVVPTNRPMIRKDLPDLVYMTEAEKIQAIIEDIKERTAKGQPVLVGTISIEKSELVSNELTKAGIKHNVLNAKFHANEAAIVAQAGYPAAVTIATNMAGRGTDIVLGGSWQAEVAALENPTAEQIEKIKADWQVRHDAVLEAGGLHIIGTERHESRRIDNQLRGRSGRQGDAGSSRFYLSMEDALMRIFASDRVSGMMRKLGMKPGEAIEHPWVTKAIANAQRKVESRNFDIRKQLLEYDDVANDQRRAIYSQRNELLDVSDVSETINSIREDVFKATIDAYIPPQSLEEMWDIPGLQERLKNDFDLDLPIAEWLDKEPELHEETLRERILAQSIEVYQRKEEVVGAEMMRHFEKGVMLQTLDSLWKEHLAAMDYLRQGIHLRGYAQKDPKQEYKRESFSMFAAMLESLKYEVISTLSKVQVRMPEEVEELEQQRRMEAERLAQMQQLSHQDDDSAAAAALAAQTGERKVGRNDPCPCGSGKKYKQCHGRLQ

Take `N#CCSCCCN1CCCN(C(=O)c2ccccc2)CC1`: the Percent Effect in assay [1] is -1.53%; in assay [2], -5.48%; in [3] it was 0.11%; in assay [4] it was 1.74%; with Trypanosoma cruzi, -4.17%; in assay [5] it was 3.19%. Besides, the Percent Effect in [6] is 1.63%; in the assay listed under Homo sapiens, 14.4%; in assay [7], 1.04%; in [8], 3.7%; in assay [9] it was 6.49%.

On to `Cc1csc(N2CCCN(Cc3noc(C)n3)CC2)n1`, for which the Percent Effect in assay [1] was -2.54%; in assay [2], 3.8%; in assay [3], -4.18%; in assay [4], 0.549%; with Trypanosoma cruzi, 2.36%; in [5] it was -7.1%. In addition, the Percent Effect in assay [6] was 15.9%; in the assay filed under Homo sapiens it was 11.2%; in assay [7], 5.21%; in assay [8], 7.59%; in [9] it was -16%.

Take `Cc1nc(C)n(CC2CCCCN2CC(=O)N(C)Cc2ccco2)n1` (stereo unspecified): the Percent Effect was -1.21% in [1]; 0% in assay [2]; 13.5% in [3]; 5.38% in assay [4]; 2.45% in the assay on Trypanosoma cruzi; 0.21% in assay [5]. The Percent Effect is 11.9% in [6]; 5.11% in the assay filed under Homo sapiens; 0% in [7]; -2.35% in [8]; -7.89% in [9].

`COc1ccccc1N1CCC(CNCc2cccc(C#N)c2)C1` (stereo unspecified): the Percent Effect in [1] is -2.81%; in [2], 8.11%; in assay [3] it was 9.38%; in assay [4], -7.09%; with Trypanosoma cruzi, 3.11%; in [5], -8.82%. Also, the Percent Effect in assay [6] was 17.3%; in the assay filed under Homo sapiens it was -10.4%; in assay [7], 13.3%; in [8], 18.5%; in [9], 10.3%.

For the molecule `Cn1ccnc1CN1CCCCC1Cn1cccn1` (stereo unspecified), the Percent Effect was -4.99% in assay [1]; 3.8% in assay [2]; 0.666% in assay [3]; 3.72% in assay [4]; 0.718% in the assay on Trypanosoma cruzi; 0.215% in assay [5]. The Percent Effect in [6] was -1.03%; in the assay listed under Homo sapiens it was 4.51%; in assay [7] it was 6.25%; in assay [8] it was 10.1%; in [9], -20.8%.

As for `Cc1cc(N2CCN(CCO)CC2)nc(-c2ccncc2)n1`, the Percent Effect in assay [1] is -0.472%; in assay [2], 5.26%; in assay [3] it was 0.962%; in [4], -2.69%; in the assay with Trypanosoma cruzi, -0.876%; in [5], -8.28%. Moreover, the Percent Effect in assay [6] is 21.6%; in the assay listed under Homo sapiens, -0.921%; in [7], 7.45%; in [8] it was 7.79%; in assay [9], -4.96%.

Take `COc1nn(C)cc1C(=O)N1CCC(c2nnc(C3CC3)o2)CC1`: the Percent Effect in [1] is -2.78%; in [2] it was 10.4%; in assay [3], 4.71%; in [4], 4.31%; in the assay on Trypanosoma cruzi it was -0.888%; in assay [5], 9.68%. The Percent Effect was 11.5% in assay [6]; 16.4% in the assay listed under Homo sapiens; 8.47% in [7]; 11.5% in assay [8]; -10.2% in assay [9].

With `COC(=O)c1cc(C(=O)N2CCOCC2(C)C)n(-c2ccccc2)n1`, the Percent Effect was -2.65% in assay [1]; 7.89% in [2]; 4.52% in [3]; 4.64% in assay [4]; 6.2% in the assay on Trypanosoma cruzi; -6.13% in assay [5]. Further, the Percent Effect is 0% in [6]; -3.57% in the assay listed under Homo sapiens; 4.41% in assay [7]; 17.1% in assay [8]; -9.02% in [9].

Consider `CN(Cc1nnc(C2CC2)n1C)C(=O)c1ccnc(OC2CCC2)c1`, for which the Percent Effect in [1] was -5.02%; in [2], 2.7%; in [3] it was 2.08%; in [4], 2.83%; in the assay on Trypanosoma cruzi, 3.09%; in [5], 1.43%. In addition, the Percent Effect in [6] was 6.21%; in the assay listed under Homo sapiens, -9.69%; in [7], 0.529%; in assay [8], -2.44%; in assay [9], -2.68%.

As for `CN(C)C1CCN(C(=O)NCc2ccc(Cn3cncn3)cc2)CC1`, the Percent Effect in assay [1] was -4.29%; in [2], -5.41%; in assay [3], -5.16%; in assay [4], 28.9%; in the assay on Trypanosoma cruzi, 9.85%; in assay [5], -2.38%. Further, the Percent Effect was 14.5% in [6]; 6.43% in the assay listed under Homo sapiens; 5.82% in assay [7]; 17.1% in assay [8]; -10% in assay [9].

Consider `O=S(=O)(NCC1CCN(c2cnccn2)CC1)c1c(F)cccc1F`, for which the Percent Effect was 0.613% in assay [1]; 5.2% in assay [2]; -0.808% in assay [3]; -3.89% in [4]; -5.82% in the assay with Trypanosoma cruzi; 9.68% in [5]. The Percent Effect was 5.74% in [6]; 8.19% in the assay filed under Homo sapiens; 3.17% in [7]; 6.41% in assay [8]; -7.48% in assay [9].
